TDP-43 yeast inh = qHTS of TDP-43 Inhibitors; TDP-43 expressing yeast growth rescue, BacTiter-Glo, 24 h; Potency, µM (highest dose often 46.1 µM), for inactives: at the top dose growth rescue (activation), most hits filed as activators; 1.8% of 410,000 active; note: potency is the fitted concentration of half-maximal effect; % of control where 0% means no effect; nearly all actives have a fitted effect of over 50% in size
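Growth rescue of TDP-43-toxic yeast measured as ATP luminescence (BacTiter-Glo). Cells grown to mid-log in raffinose, induced in galactose at OD600=0.02, exposed to compound 24 hr at 30 deg C.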
Akt phos inh = HTS Assay for Inhibitors of Akt Phophorylation: Primary Screen | Neuro2A IGF-stimulated pAkt S473 HTRF, 20 min; active compounds read low | activity change, % for hits at 50 µM | 0.32% of 360,000 active | AID 651550, 2012; in the data active = activity change below about -80%; inconclusive = mostly about -51% to -80%; note: % is set by controls: 0 for no effect and ±100 for the full control effect
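Neuro2A cells (4,500/well, DMEM with 0.5% FBS) were treated with compound at a single 50 µM final concentration, stimulated with 6 nM IGF for 20 min at 37 °C, and lysed. Phospho-Akt Ser473 was read by HTRF as 665/615 ratio ×10^4.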
CCT chaperon mod = High-Throughput Screening for Modulators of Cytosolic Chaperonin Activity; purified chaperonin ATPase assay, HTRF ADP detection, 30 min; activity change, % (concentration not given with the values), hits read low; 0.3% of 360,000 active; in the data active = activity change below about -30%; note: % is set by controls: 0 for no effect and ±100 for the full control effect
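First, chaperonin was dispensed at 40 nM or 20 nM final depending on batch activity. Next, compounds were pinned at 76 uM and ATP added at 10 uM. After 30 min at 37 °C, ADP detection reagents ran 30 min at ambient temperature.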
Mito fusion act = qHTS Assay for Small Molecule Inhibitors of Mitochondrial Division or Activators of Mitochondrial Fusion; 0.23% of 320,000 active; S. cerevisiae fusion-defective mutant growth rescue, CellTiterGlo 48 h; AID 485298, 2010; Potency, µM (highest dose often 46.1 µM), for inactives: at the top dose growth rescue (activation), most hits filed as activators; note: potency is the fitted concentration of half-maximal effect; % of control where 0% means no effect; nearly all actives have a fitted effect of over 45% in size
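Temperature-sensitive fusion-defective S. cerevisiae (e.g. fzo1-1, mgm1-5) were grown with compound in YPEG medium (3% ethanol, 3% glycerol) for 48 hours at 37C. Growth rescue was measured as viability by CellTiterGlo luminescence after 10 minutes at ambient.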
aSyn rescue = qHTS of alpha-syn Inhibitors; Yeast expressing alpha-synuclein, growth rescue, BacTiter-Glo, 24 h; Potency, µM (top dose mostly 46.1 µM), inactives show at the top dose growth rescue (activation), hits mostly activators; 0.14% of 370,000 active; AID 652106, 2013; note: potency is the fitted concentration of half-maximal effect; % of control where 0% means no effect; nearly all actives have a fitted effect of over 65% in size
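Screening used galactose-induced yeast with toxic alpha-synuclein levels, exposed to compound for 24 hr at 30 deg C. Cell growth, read with BacTiter-Glo luminescence, gave the measured signal.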
Apoferritin bind = qHTS Assay for Identification of Novel General Anesthetics; apoferritin/1-aminoanthracene competitive binding, fluorescence; Potency, µM (doses to about 77.5 µM), inactives show top-dose activity change, negative = displacement, usual class: inhibitors; 0.074% of 350,000 active; note: potency is the fitted concentration of half-maximal effect; % is set by controls: 0 for no effect and ±100 for the full control effect; nearly all actives have a fitted effect of over 20% in size
Target sequence (P02791 2-175 limits assumed): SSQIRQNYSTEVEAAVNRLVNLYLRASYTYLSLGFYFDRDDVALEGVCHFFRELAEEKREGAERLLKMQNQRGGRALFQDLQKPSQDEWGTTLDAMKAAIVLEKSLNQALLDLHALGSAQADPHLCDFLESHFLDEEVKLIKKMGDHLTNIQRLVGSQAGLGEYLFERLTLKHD
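Apoferritin-based anesthetic binding model; compound displacement of fluorescent 1-AMA measured as endpoint fluorescence after 10 minutes at room temperature, scaled to free-ligand and complex controls.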
Numbers without * were called inactive; i = inactive; u = inconclusive; x = no result given; [ ] = another dose, or the depositor's remark. Shown are actives, neighbours in structure and some others; about 2.5% of the full set was active somewhere. Unless noted, calls come from the whole dose curve; as a rule, active = well fitted curve in the direction sought with a large enough effect; inconclusive = small, poorly fitted or top-dose-only effect, or another doubt; inactive = no such curve, though single readings can be large; an effect the other way counts as inactive or inconclusive.

SMILES	TDP-43 yeast inh	Akt phos inh	CCT chaperon mod	Mito fusion act	aSyn rescue	Apoferritin bind
Cc1ccc(C(=O)N2CCN(c3ccccc3)CC2)cc1S(=O)(=O)N1CCCC1	9%	-107%*	-1	1%	-2%	-20%
CCc1ccc(-c2cc(C)no2)cc1S(=O)(=O)N1CC(=O)Nc2ccccc21	0%	i	-1	16%	-2%	-17%
COc1ccc(OC)c(NC(=O)CCN2C(=O)c3cccc([N+](=O)[O-])c3C2=O)c1	12%	i	-2	1%	0%	-17%
O=C(CCS(=O)(=O)c1nc(-c2ccc3c(c2)OCO3)cc(C(F)(F)F)n1)Nc1ccc(Br)cc1	u	x	x	x	x	36%
O=C(NC(=S)Nc1ccccc1Br)C1CC1	13µM*	i	2	x	-10%	x
Cc1cc2c(c(=O)o1)C(C(C)C)C(C#N)=C(N)O2 (stereo not drawn)	14%	-100%*	0	-1%	-2%	-7%
CCC(C)(C)n1nnnc1C(c1ccc(O)c(OC)c1)N1CCN(c2nc3ccccc3s2)CC1 (stereo not drawn)	20µM*	i	-2	1%	-11%	-5%
COc1ccc(N/C(C)=C/C(=S)Nc2ccccc2)cc1	13µM*	i	-1	0%	22%	-12%
COc1cccc(C(=O)Nc2ccc(-c3nc4ccccc4s3)cc2Cl)c1	22%	x	x	x	x	82%
Cc1ccccc1NC(=O)c1ccc(F)c(S(=O)(=O)N(C)C2CCCCC2)c1	16µM*	x	x	x	x	50%
COc1ccc(-n2c(=O)c3ccccc3n(CC(=O)NCCc3ccc(OC)c(OC)c3)c2=O)cc1	23%	x	x	x	x	-8%
CCOC(=O)c1ccc(COC(=O)CCc2nc3ccccc3[nH]c2=O)o1	-5%	-103%*	1	1%	0%	-2%
O=C(N/N=C/c1coc2ccccc2c1=O)c1cc(Br)c(O)c(Br)c1	-33%	i	2	-4%	-9%	-16%
Cc1ccc(CNC(=O)CCc2c(C)c3cc4c(C)coc4cc3oc2=O)cc1	22%	x	x	x	x	-5%
Cc1nc(Nc2c(Cl)cccc2Cl)sc1C(=O)Nc1ccccc1	u	i	-1	18µM*	-1%	-3%
Clc1ccccc1N1CCN(Cc2c[nH]c3ccccc23)CC1	7%	i	-2	x	6%	x
N#Cc1ccccc1OCC(=O)Nc1nc(-c2ccccn2)cs1	25µM*	i	0	x	u	x
COc1cccc(C(=O)OCC(=O)c2ccc(Br)s2)c1OC	1.8µM*	i	-1	-2%	-5%	x
O=C(CN1C(=O)C2C3C=CC(C3)C2C1=O)NCCc1ccccc1 (stereo not drawn)	-12%	i	-51*	-1%	-1%	1%
CC1(C(=O)NS(=O)(=O)C2CC2)CCN(C(=O)C2(c3ccc(Cl)cc3)CCCC2)C1 (stereo not drawn)	-5%	i	-1	x	4%	x
COc1ccc(OC)c(CNC(=O)Cn2nc(C)c3nn(-c4ccc(Cl)cc4)c(C)c3c2=O)c1	13%	x	x	x	x	-11%
COC(=O)c1cccc(NC(=O)COc2cccc([N+](=O)[O-])c2)c1	11µM*	i	-2	-1%	0%	-13%
CC(=O)Nc1ccccc1-c1nn[nH]n1	11%	-101%*	-1	0%	3%	-1%
COc1ccc(OC)c(CNC(=O)c2nn(C)c3c2CSc2ccccc2-3)c1	20%	x	x	x	x	14%
Cc1ccc(Sc2cncc3sc(C(N)=O)cc23)cc1	x	x	x	x	x	-11%
SMILES	TDP-43 yeast inh	Akt phos inh	CCT chaperon mod	Mito fusion act	aSyn rescue	Apoferritin bind
N#Cc1ccc(S(=O)(=O)N2CCN(c3nc(-c4ccccc4)nc4ccccc34)CC2)cc1	x	x	x	x	-1%	x
CCc1ccc2nc(N(Cc3cccnc3)C(=O)c3ccc(C#N)cc3)sc2c1	1.8µM*	x	x	x	x	u
CCn1ncc(Br)c1C(=O)Nc1ccccc1OC	u	i	-35*	4%	3%	-14%
Cc1cccc(CS(=O)(=O)c2nnc([C@H](Cc3ccccc3)NC(=O)OC(C)(C)C)o2)c1	-57%	i	-1	1%	-29%	u
Cc1ccc(Cn2c(=O)c3cccnc3n(Cc3ccc(F)cc3)c2=O)cc1	-3%	x	x	x	x	-14%
COc1ccc(CCNCCC(=O)Nc2c(C)cc(C)cc2C)cc1OC	11%	i	-1	-3%	0%	4%
CC(C)NC(=S)N/N=C/c1cc(Br)ccc1O	u	i	-1	7%	18µM*	52%
CC(=O)c1cccc(NC(=O)C2(C)Cc3c(-c4cccc(C(F)(F)F)c4)ccnc3O2)c1 (stereo not drawn)	35µM*	i	-1	x	u	x
O=C(c1cn(-c2ccccc2)nc1-c1ccc(Br)cc1)N1CCOCC1	16%	i	-1	11µM*	0%	-1%
COc1cccc(CNC(=S)Nc2cccc(Cl)c2C)c1	18µM*	i	3	-18%	1%	-7%
O=C1OC(/C(=C\Nc2ccccc2)[N+](=O)[O-])c2ccccc21 (stereo not drawn)	1%	i	1	-9%	16µM*	-8%
Cc1cc(S(=O)(=O)c2ccc([N+](=O)[O-])cn2)ccc1Br	1µM*	i	1	x	-22%	x
Cn1c(SCc2nc(-c3ccc(Br)cc3)no2)nnc1-c1ccco1	0%	i	0	4%	3%	u
Cc1ccccc1OCc1n[nH]c(=S)n1-c1cccc(Cl)c1	19%	i	0	-1%	-1%	-9%
COc1ccc(Cl)cc1C(=O)NCCS(=O)(=O)N1CCN(c2ccccc2OC)CC1	11µM*	x	x	x	x	-2%
NNc1nc(-c2ccccc2)nc(-c2ccccc2)c1Br	22µM*	i	-2	x	-3%	x
C=CCSc1nncn1/N=C/c1ccc(OC)cc1	25%	-103%*	1	-3%	4%	u
COc1ccc(OC)c(NC(=O)CSc2nnc(C3CCCCC3)n2-c2ccccc2)c1	11%	-111%*	-2	26%	-4%	-5%
COc1ccc(NC(=O)Nc2nc3c(s2)CCCC3)cc1	14µM*	i	-1	-9%	13µM*	u
O=C(COc1ccccc1)Nc1ccc(-c2ccc(N3CCOCC3)nn2)cc1	0%	i	-137*	-2%	-4%	x
OCCCN1CCN(CCCOc2ccccc2-c2ccccc2)CC1	-2%	i	-3	-3%	5%	-4%
O=[N+]([O-])c1nn(-c2ccc(Cl)cc2)n(O)c1=NCc1ccccc1	u	i	2	8%	16%	u
Cc1ccc(C)c(OCCC(=O)OCC(=O)N2CCN(S(=O)(=O)c3ccc(Cl)cc3)CC2)c1	u	i	1	-1%	11%	x

Compound activity: PubChem, National Center for Advancing Translational Sciences (NCATS)
